Assay results as given in PubChem BioAssay (NCATS).
Where “and” joins values, the source holds several entries; their conditions need not be identical. Equal values may be shown once. Results filed as inconclusive are left out. Calls of active or inactive are those of the source. The call rests on the fitted dose curve; in most records, active means well fitted curve in the direction sought with a large enough effect; inconclusive means small, poorly fitted or top-dose-only effect, or another doubt; inactive means no such curve, though single readings can be large; an effect the other way counts as inactive or inconclusive.

How the values were obtained:
[1] = Viability qHTS for spleen associated tyrosine kinase inhibitor (SYKi) naive MV4-11 cells (AID 1963823); further: nearly all actives have a fitted effect of over 40% in size
How it was run: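 CellTiter-Glo luminescence, 10 min room-temperature incubation, gave viability. Cells: naive MV4-11 (500/well), treated 72 hr at 37 C, 5% CO2.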

[2] = Cellular viability qHTS for adrenocortical cancer (ACC) cell line SW-13 (AID 1963989); conditions: SW-13 ACC cells viability, CellTiter-Glo, 48 h; activity (max response): hits give low values; further: nearly all actives have a fitted effect of over 65% in size;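 on activity (max response): cells grown in serum-free medium with ITS supplement; on the % scale 0 is the no-effect control and ±100 the full control effect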
How it was run: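 Viability was read as CellTiter-Glo luminescence after 48 h compound treatment (up to 46 uM final) of SW-13 cells grown serum-free; titration curves were fit with a four-parameter logistic model to give IC50 and efficacy.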

[3] = Cellular viability qHTS for adrenocortical cancer (ACC) cell line NCI-H295R (AID 1963990); further: nearly all actives have a fitted effect of over 60% in size
How it was run: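 CellTiter-Glo ATP luminescence, read 48 h after compound addition, measured viability of NCI-H295R adrenocortical cells grown serum-free with ITS. Final concentrations spanned up to 46 uM. Data normalized to DMSO and doxorubicin, fitted for IC50 and maximal response.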

[4] = Quantitative highthroughput screen to assess conditional lethalithy of SEM cells grown in Human Plasma-Like Medium with dialyzed fetal bovine serum (HPLM+ds) (AID 1963882); further: nearly all actives have a fitted effect of over 35% in size; on Viability: series mostly up to about 46 µM
How it was run: (§1)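 Each medium arm—HPLM with 10% dialyzed FBS, or RPMI1640 with 5 mM glucose and 10% untreated or dialyzed FBS—was screened against an 11-point, 3-fold compound titration for 48 h at 37 °C, with CellTiter-Glo luminescence as endpoint.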

[5] = Quantitative highthroughput screen to assess conditional lethalithy of SEM cells grown in RPMI1640 with dialyzed fetal bovine serum (RPMI+ds) (AID 1963884); further: nearly all actives have a fitted effect of over 35% in size
How it was run: as §1

[6] = Quantitative highthroughput screen to assess conditional lethalithy of NOMO1 cells grown in RPMI1640 with dialyzed fetal bovine serum (RPMI+ds) (AID 1963877); further: nearly all actives have a fitted effect of over 30% in size;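 on Viability: series mostly up to about 46 µM; 100% = DMSO control wells and 0% = empty wells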
How it was run: as §1

[7] = Quantitative highthroughput screen to assess conditional lethalithy of NOMO1 cells grown in Human Plasma-Like Medium with dialyzed fetal bovine serum (HPLM+ds) (AID 1963878); further: nearly all actives have a fitted effect of over 35% in size
How it was run: as §1

[8] = Quantitative highthroughput screen to assess conditional lethalithy of P12 Ichikawa cells grown in Human Plasma-Like Medium with dialyzed fetal bovine serum (HPLM+ds) (AID 1963879); conditions: Potency: viability; further: nearly all actives have a fitted effect of over 35% in size
How it was run: as §1

[9] = Quantitative highthroughput screen to assess conditional lethalithy of P12 Ichikawa cells grown in RPMI1640 with untreated serum (RPMI+s) (AID 1963881); conditions: Potency: viability; further: nearly all actives have a fitted effect of over 35% in size;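 on Viability: series mostly up to about 46 µM; 100% = DMSO wells and 0% = empty wells without cells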
How it was run: as §1

[10] = Quantitative highthroughput screen to assess conditional lethalithy of SEM cells grown in RPMI1640 with unreated serum (RPMI+s) (AID 1963883); further: nearly all actives have a fitted effect of over 35% in size
How it was run: as §1

[11] = Viability qHTS for spleen associated tyrosine kinase inhibitor (SYKi) drug resistant MV4-11 cells (AID 1963824); further: nearly all actives have a fitted effect of over 35% in size
How it was run: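 CellTiter-Glo luminescence, read 10 min after reagent addition, reports viability after a 72 hr compound exposure. Cells are an MV4-11 line made resistant to SYK inhibition, seeded at 500 per well onto compound-containing plates.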
Potency means the concentration at half of the fitted maximal effect.

O=C(N/N=C/c1ccc([N+](=O)[O-])o1)c1cc([N+](=O)[O-])cc([N+](=O)[O-])c1O
inactive: Potency [1] | activity (max response) [2] -8.68% | Potency [3]

CNC(=O)N1N=C(c2ccc(N)cc2)c2cc3c(cc2CC1C)OCO3 (stereo not drawn)
active: Potency [1] 1840 nM | Potency [4] 10500 nM | Potency [5] 5900 nM

C#C[C@]1(O)C=C[C@H]2[C@@H]3CCC4=CC(=O)CC[C@@H]4[C@H]3CC[C@@]21CC
inactive: Potency [1] | activity (max response) [2] -4.27% and 2.85%

O=C(O)CNC(=O)C1C(=O)N(C2CCCCC2)C(=O)N(C2CCCCC2)C1=O
inactive: Potency [1] | activity (max response) [2] -10.4% | Potency [3]

CC(=O)[C@H]1CC[C@H]2[C@@H]3CC[C@H]4C[C@](C)(O)CC[C@]4(C)[C@H]3CC[C@]12C
inactive: Potency [1] | activity (max response) [2] 7.79% | Potency [3]

CC[C@@]1(O)C(=O)OCc2c1cc1n(c2=O)Cc2cc3ccccc3nc2-1
active: Potency [1] 23.5 nM | Potency [6] 66.2 nM | Potency [7] 66.2 nM | Potency [8] 29.6 nM | Potency [9] 23.5 nM | Potency [4] 46.9 nM | Potency [10] 23.5 nM | Potency [5] 26.4 nM | Potency [2] 126 nM

COc1cccc2c1C(=O)c1c(O)c3c(c(O)c1C2=O)C[C@@](O)(C(=O)CO)CC3OC1CC(N2CCOC(OC)C2)C(O)C(C)O1 (stereo partly drawn)
active: Potency [1] 2.7 nM | Potency [2] 100 nM

C/C(=C\c1csc(C)n1)[C@@H]1C[C@@H]2O[C@@H]2CCC[C@H](C)[C@H](O)[C@@H](C)C(=O)C(C)(C)[C@@H](O)CC(=O)O1
active: Potency [1] 5.2 nM | Potency [11] 5.8 nM | Potency [3] 22.4 nM

O=C(Oc1ccc([N+](=O)[O-])cc1)N1CCC(C(O)(c2ccc3c(c2)OCO3)c2ccc3c(c2)OCO3)CC1
inactive: Potency [1] | Potency [6] | Potency [9] | Potency [4] | activity (max response) [2] 5.03%
active: Potency [8] 14800 nM

CN1CCC(N(Cc2ccccc2)c2ccccc2)CC1
inactive: Potency [1] | Potency [3]

C[N+]1(CCC(C(N)=O)(c2ccccc2)c2ccccc2)CCCCC1
inactive: Potency [1] | activity (max response) [2] 8.34% | Potency [3]

O=C(O)COc1nc(Cl)c(Cl)cc1Cl
inactive: Potency [1] | activity (max response) [2] 12.3% | Potency [3]

Cc1ccc(-n2nccn2)c(C(=O)N2CCN(c3nc4cc(Cl)ccc4o3)CCC2C)c1 (stereo not drawn)
active: Potency [11] 9200 nM
